Test results from PubChem BioAssay (NCI).
The panel holds about 79,000 compounds, 15% with a hit somewhere; the sample as a whole holds those more often. Unmarked numbers belong to inactive results. The source made the active and inactive calls. No stated cut-off is given here; in the data, active means growth inhibition above about 70%; inactive means the rest.

assay: NCI Yeast Anticancer Drug Screen. Data for the mlh1 rad18 strain (AID 175); settings: S. cerevisiae mlh1 rad18 strain growth inhibition; at 5.0 µM (retest, dose inferred, filed as 0.5); stronger effect = higher value
Outline: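 Growth inhibition of the yeast strain was measured after compound exposure and expressed relative to vehicle-treated controls. The strain carries defined defects in DNA damage repair.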

Row | Structure (SMILES) | growth inhibition
1 | COc1cc(C(c2cc3c(cc2O)OCO3)N2CCN(C(c3cc(OC)c(OC)c(OC)c3)c3cc4c(cc3O)OCO4)CC2)cc(OC)c1OC (configuration not stated) | 2%
2 | Cc1cc(N)c(C)c2c1[nH]c1ccc(Br)cc12 | 3%
3 | COc1ccc(C2c3cc4c(cc3OC(O)(CO)C2C(=O)O)OCO4)cc1 (configuration not stated) (tested in a mixture with another compound) | -8%
4 | CCCCCC(/C=N/Nc1nc(C)cc(=O)[nH]1)=C\c1ccccc1 | -8%
5 | O=C1/C(=C/c2ccc([N+](=O)[O-])cc2)CNC/C1=C\c1ccc([N+](=O)[O-])cc1 | 96% (active)
6 | CC(c1ccc2cccc(F)c2c1)c1ccccc1C(=O)O (configuration not stated) | 5%
7 | CN(NC(=O)CC(=O)NN(C)C(=S)c1ccccc1)C(=S)c1ccccc1 | 78% (active)
8 | O=c1nc(N2CCCC2)nc(N2CCCC2)s1 | 14%
9 | CC(=O)SC1C(=O)N(C)C(SC(C)=O)C(=O)N1C (configuration not stated) | -2%
10 | CCN(CC)CC(O)c1ccnc2c(O)cccc12 (configuration not stated) | 1%
11 | CC1=NN(c2ccccc2)C(=O)C1N=Nc1cc(Cl)cc(S(=O)(=O)O)c1O (configuration not stated) | 52%
12 | O=C(O)CC(NC(=O)CP(=O)(O)O)C(=O)O.[NH-]C1CCCCC1[NH-].[Pt+2] (configuration not stated) | 18%
13 | COc1ccc(-c2nc3c(C(=O)NCCN(C)C)cccc3c3ccccc23)cc1 | 10%
14 | C[C@]12CCC(=O)C=C1CC[C@@H]1[C@@H]2[C@@H](O)C[C@@]2(C)[C@H]1CC[C@]2(O)C(=O)COC(=O)CCC1CCCC1 | 75% (active)
15 | O=C1C=CC(=O)N1c1cccc([N+](=O)[O-])c1 | 91% (active)
16 | CC(=O)O/C=C1\c2ccccc2CCC1c1ccc2ccccc2c1 (configuration not stated) | 9%

Row | Structure (SMILES) | growth inhibition
17 | CCOc1ccccc1NC1=C(Cl)C(=O)c2ccccc2C1=O | 99% (active)
18 | CCc1cccc(C)c1N1C(=O)C(=O)C(c2nc3ccccc3o2)/C(=N\NS(=O)(=O)c2ccc(C)cc2)C1=O (configuration not stated) | 5%
19 | O=C(CC(=O)c1ccccc1)CC(=O)c1cccc(Cl)c1 | 4%
20 | CC(O)c1c2ccccc2cc2ccccc12 (configuration not stated) | -13%
21 | CCCCCCCCCCCCCCCCC#N | -5%
22 | O=C1/C(=C/c2cccc(Br)c2)CCc2ccccc21 | 13%
23 | CC1(C)c2ccccc2Cc2cc3ccccc3nc21 | -1%
24 | CN(C)Cc1ccc2[nH]c3c(c2c1)CCCC3 | 28%
25 | C=C1C(=O)O[C@@H]2C[C@@]3(C)CCC[C@H](C)C3=C[C@H]12 | 14%
26 | O=C1C=CC(=O)c2c1cc1ccccc1c2O | 19%
27 | Cc1c(CNc2ccc(Cl)c(Cl)c2Cl)cnc2nc(N)nc(N)c12 | 30%
28 | O=C(O)C1(Cc2ccc3c(c2)CCC3)Cc2cc3c(cc2C1)CCC3 | 14%
29 | O=C(c1ccc(O)c(Br)c1)c1cc(Br)ccc1O | 78% (active)
30 | Oc1cc(F)cc2cccnc12 | 42%
31 | C/C(=N\OC(=O)c1ccccc1)[N+](=O)[O-] | -54%
32 | O=C(c1ccccc1)C(Br)CCCC(Br)C(=O)c1ccccc1 (configuration not stated) | 24%
